The results in this text go back to PubChem BioAssay.

Calls of active or inactive are those of the source.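 The calls were made as follows: active = Her2 level under about 52% in both replicate screens, with viability over 70% of control (limit read from the data); inconclusive = Her2 under the limit in one screen only, or viability under 70%; inactive = Her2 level above the set limit.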

Test system in the first test: not listed separately
Put plainly: reducers of endogenous Her2 protein level, primary screen, SKBR3 breast tumor cells, AlphaScreen, ATP viability (AID 461).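 As to Her2 level: lower value means less Her2 protein in the cells.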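 As to viability: percent of carrier control wells set as 100% viability.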 Particulars: 18-24 h, measured here: SKBR3 viability, ATP luminescence, at 10 µM.
Turning to `CCc1ccc(C2CC(c3cccc(OC)c3)n3nc(N)nc3N2)cc1` (stereo unspecified), the viability was determined as 90%.
The same measure, in the same setting: in the case of `COc1ccc(NS(=O)(=O)c2coc(C(N)=O)c2)cc1Cl` it was 101%.
Take `O=C1c2ccccc2S(=O)(=O)N1CC(O)Cn1c2ccccc2c2ccccc21` (stereo unspecified): the viability came to 90%.
On to `O=C(Nc1nnc(-c2ccc(Cl)cc2)o1)C1CCCCC1`, for which the viability was found to be 87.5%.
Same read-out and setting: in the case of `O=C1c2ccccc2C(Nc2ccc(F)cc2F)N1CCN1CCOCC1` (stereo unspecified) it was 83%; in that of `CCOc1ccc(N(CC(=O)NC2CCCCC2)S(=O)(=O)c2c(C)noc2C)cc1`, 79.5%.
`Cc1ccc2oc(=O)c3cnn(CC(=O)N4CCCc5ccccc54)c3c2c1`: the viability was 100%.
In the case of `O=C(Nn1cnnc1)C1Cc2ccccc2CN1S(=O)(=O)c1ccc(F)cc1` (stereo unspecified), the viability is 112%.
Same read-out and setting: to `Cc1cc(C)cc(N(CC(=O)NC2CCC(C)CC2)S(=O)(=O)c2c(C)noc2C)c1` (stereo unspecified) belongs 104%; to `Cc1nc2ccccn2c1/C(O)=C1\C(=O)C(=O)N(CCCN(C)C)C1c1ccc(F)cc1` (stereo unspecified), 89%; to `CC(=O)N(C(C)=O)c1ncc2c([nH]c3ccccc32)c1C#N`, 106%.
As for `CC(C)c1ccc(C(O)c2cnc(C(C)C)n2C)cc1` (stereo unspecified), the viability stood at 112%.
Regarding `COCCn1cc(C(=O)c2ccccc2OCC(=O)Nc2cc(C)on2)cc(C#N)c1=O`, the viability was determined as 82.5%.
`O=C(NC(=O)c1cccc(F)c1)OC[C@@H]1CCCN2CCCC[C@H]12`: the viability was 102%.
Still for that read-out and setting: in the case of `CCN1CCN(C(=O)Cn2ncc3ccsc3c2=O)CC1` it was 101%; in that of `CCCC(=O)Nc1cc(C)c2c(=O)oc3ccccc3c2n1`, 87%.
On to `Cc1cc(C)c(C#N)c(SCC(=O)Nc2ccc(S(=O)(=O)Nc3onc(C)c3C)cc2)n1`, for which the viability was 90.5%.
On to `CC1=C(C(N)=O)C(c2ccncc2)n2nc(-c3ccccc3Cl)nc2N1` (stereo unspecified), for which the viability was found to be 96%.
The same measure, in the same setting: to `O=C(C1CCCN1S(=O)(=O)c1cccc2cccnc12)N1CCn2c1nc1ccccc12` (stereo unspecified) belongs 100%.
In the case of `Cc1ccc(C(=O)CC2(O)C(=O)N(C)c3ccc(Br)cc32)c(C)c1` (stereo unspecified), the viability is 85%.
With `COc1ccc(OCCSc2nc3ccccc3n2CC(=O)O)cc1`, the viability came to 92.5%.

The target in a further test is Receptor tyrosine-protein kinase erbB-2 (Homo sapiens) (UniProt P04626). Described as above. The following applies: 18-24 h, at 10 µM, stronger effect = lower value.
Sequence of Receptor tyrosine-protein kinase erbB-2 (Homo sapiens) (P04626 whole entry, looked up): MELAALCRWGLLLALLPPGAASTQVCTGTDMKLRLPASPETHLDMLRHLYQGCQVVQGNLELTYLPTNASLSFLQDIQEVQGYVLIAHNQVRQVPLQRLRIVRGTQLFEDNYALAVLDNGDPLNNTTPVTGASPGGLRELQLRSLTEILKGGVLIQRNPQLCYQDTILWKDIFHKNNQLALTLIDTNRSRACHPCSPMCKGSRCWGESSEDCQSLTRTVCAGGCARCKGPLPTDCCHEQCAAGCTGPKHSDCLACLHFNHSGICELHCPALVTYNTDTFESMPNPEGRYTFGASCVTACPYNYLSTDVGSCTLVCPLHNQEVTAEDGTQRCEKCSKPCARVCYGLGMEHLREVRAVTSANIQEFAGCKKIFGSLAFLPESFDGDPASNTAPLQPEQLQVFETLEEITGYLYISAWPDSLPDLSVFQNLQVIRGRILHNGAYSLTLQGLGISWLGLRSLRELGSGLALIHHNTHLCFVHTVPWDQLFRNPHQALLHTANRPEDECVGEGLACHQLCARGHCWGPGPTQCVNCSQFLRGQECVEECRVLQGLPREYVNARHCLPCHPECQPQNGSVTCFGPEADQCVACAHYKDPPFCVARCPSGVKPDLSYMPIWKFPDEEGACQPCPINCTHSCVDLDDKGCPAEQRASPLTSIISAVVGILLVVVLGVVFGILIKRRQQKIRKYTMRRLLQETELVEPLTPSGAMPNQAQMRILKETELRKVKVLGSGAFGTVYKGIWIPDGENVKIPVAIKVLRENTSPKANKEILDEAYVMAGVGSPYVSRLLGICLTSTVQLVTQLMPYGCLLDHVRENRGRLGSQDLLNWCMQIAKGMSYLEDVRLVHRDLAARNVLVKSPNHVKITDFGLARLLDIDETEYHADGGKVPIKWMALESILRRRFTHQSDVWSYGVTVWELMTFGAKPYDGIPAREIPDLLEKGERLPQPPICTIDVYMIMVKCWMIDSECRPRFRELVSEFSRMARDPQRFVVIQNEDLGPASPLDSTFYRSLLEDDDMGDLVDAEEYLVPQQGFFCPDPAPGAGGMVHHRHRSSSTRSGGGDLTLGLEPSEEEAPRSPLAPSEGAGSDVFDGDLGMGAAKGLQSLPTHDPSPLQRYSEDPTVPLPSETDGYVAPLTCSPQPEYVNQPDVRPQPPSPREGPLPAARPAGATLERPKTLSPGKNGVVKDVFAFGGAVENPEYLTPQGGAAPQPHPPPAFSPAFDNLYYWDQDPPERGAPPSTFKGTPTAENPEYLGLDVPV
In the case of `O=C(Cn1cc2c(n1)CCCCC2)N1CCc2ccccc21`, the Her2 level is 95.5% (inactive).
As for `CC(C)c1nccn1S(=O)(=O)c1cc(Cl)ccc1Cl`, the Her2 level is 112% (inactive).
`CC(=O)Nc1cccc(NC(=O)CSc2nn3c(=O)c(C)nnc3s2)c1`: the Her2 level is 91% (inactive).
In the case of `CCOc1ccc2nc(Nc3nc4c(c(=O)[nH]3)CCC4)nc(C)c2c1`, the Her2 level is 99% (inactive).
As to `C(=N\c1c(-c2ccccc2)nc2n1CCS2)/c1ccccc1`, the Her2 level was 104% (inactive).
Regarding `CCN(CC)S(=O)(=O)c1ccc2oc(C(=O)N3CCOCC3)c(C)c2c1`, the Her2 level was 101% (inactive).
For the compound `CCOC(=O)C1CCN(Cc2ccc(OC)c(C)c2OC)CC1`, the Her2 level was 97.5% (inactive).
Still for that read-out and setting: to `Cc1cc(N)n2nc(-c3ccccc3)cc2n1` belongs 71% (inactive); to `Cc1nnc(SCC(=O)Nc2sc3c(c2C#N)CCCC3)[nH]c1=O`, 91.5% (inactive); to `Cc1cc(NC(=O)COc2cccc(C)c2C)no1`, 102% (inactive).
Regarding `Cc1cc(C)c(NC(=O)CSc2nc3c(c(=O)n2C)SC(C)C3)c(C)c1` (stereo unspecified), the Her2 level was 118% (inactive).
As for `CC(=O)c1ccc(OCC(O)CN2CCN(CCO)CC2)cc1` (stereo unspecified), the Her2 level was 112% (inactive).
For the compound `CCn1cc(C(=O)NCC2CCCO2)c(=O)c2cc(S(=O)(=O)N(C)C)ccc21` (stereo unspecified), the Her2 level is 113% (inactive).
Turning to `C=CCSc1nc(N)c2c(C)c(C)sc2n1`, the Her2 level is 70.5% (inactive).
On to `CC1CCCN(C(=O)c2cc3c(-c4ccc(Cl)cc4)nn(C)c3s2)C1` (stereo unspecified), for which the Her2 level was 87% (inactive).
On to `COc1cccc2cc(C(=O)OC3CCN(C)CC3)c(=O)oc12`, for which the Her2 level is 103% (inactive).
Take `COC(=O)c1cn(C(=O)c2ccc(Br)o2)c2ccccc12`: the Her2 level was 102% (inactive).
With `COc1cc(NC(=O)C2C3C=CC(C3)C2C(=O)O)c(OC)cc1Cl` (stereo unspecified), the Her2 level was 95% (inactive).
Regarding `COc1ccc(C2CC(c3ccc(C)cc3)Nc3ncnn32)cc1` (stereo unspecified), the Her2 level was 96.5% (inactive).
Take `CCc1ccc(C2CC(c3cccc(OC)c3)n3nc(N)nc3N2)cc1` (stereo unspecified): the Her2 level was 92% (inactive).
As to `COc1ccc(NS(=O)(=O)c2coc(C(N)=O)c2)cc1Cl`, the Her2 level is 110% (inactive).
As to `O=C1c2ccccc2S(=O)(=O)N1CC(O)Cn1c2ccccc2c2ccccc21` (stereo unspecified), the Her2 level is 96% (inactive).
`O=C(Nc1nnc(-c2ccc(Cl)cc2)o1)C1CCCCC1`: the Her2 level is 99% (inactive).
As to `O=C1c2ccccc2C(Nc2ccc(F)cc2F)N1CCN1CCOCC1` (stereo unspecified), the Her2 level is 83% (inactive).
Turning to `CCOc1ccc(N(CC(=O)NC2CCCCC2)S(=O)(=O)c2c(C)noc2C)cc1`, the Her2 level was 86.5% (inactive).
The same measure, in the same setting: to `Cc1ccc2oc(=O)c3cnn(CC(=O)N4CCCc5ccccc54)c3c2c1` belongs 98.5% (inactive); to `O=C(Nn1cnnc1)C1Cc2ccccc2CN1S(=O)(=O)c1ccc(F)cc1` (stereo unspecified), 97% (inactive); to `Cc1cc(C)cc(N(CC(=O)NC2CCC(C)CC2)S(=O)(=O)c2c(C)noc2C)c1` (stereo unspecified), 101% (inactive).
On the same count and under the same terms, in the case of `Cc1nc2ccccn2c1/C(O)=C1\C(=O)C(=O)N(CCCN(C)C)C1c1ccc(F)cc1` (stereo unspecified) it was 91% (inactive); in that of `CC(=O)N(C(C)=O)c1ncc2c([nH]c3ccccc32)c1C#N`, 95% (inactive); in that of `CC(C)c1ccc(C(O)c2cnc(C(C)C)n2C)cc1` (stereo unspecified), 92% (inactive).
As to `COCCn1cc(C(=O)c2ccccc2OCC(=O)Nc2cc(C)on2)cc(C#N)c1=O`, the Her2 level was 115% (inactive).
On the same count and under the same terms, to `O=C(NC(=O)c1cccc(F)c1)OC[C@@H]1CCCN2CCCC[C@H]12` belongs 111% (inactive); to `CCN1CCN(C(=O)Cn2ncc3ccsc3c2=O)CC1`, 110% (inactive).
On to `CCCC(=O)Nc1cc(C)c2c(=O)oc3ccccc3c2n1`, for which the Her2 level is 94.5% (inactive).
Consider `Cc1cc(C)c(C#N)c(SCC(=O)Nc2ccc(S(=O)(=O)Nc3onc(C)c3C)cc2)n1`, for which the Her2 level is 97% (inactive).
Consider `CC1=C(C(N)=O)C(c2ccncc2)n2nc(-c3ccccc3Cl)nc2N1` (stereo unspecified), for which the Her2 level is 96.5% (inactive).
As for `O=C(C1CCCN1S(=O)(=O)c1cccc2cccnc12)N1CCn2c1nc1ccccc12` (stereo unspecified), the Her2 level is 84.5% (inactive).
For the compound `Cc1ccc(C(=O)CC2(O)C(=O)N(C)c3ccc(Br)cc32)c(C)c1` (stereo unspecified), the Her2 level is 88.5% (inactive).
`COc1ccc(OCCSc2nc3ccccc3n2CC(=O)O)cc1`: the Her2 level is 108% (inactive).
